# Measurements reported in article PMC4336329 (PLoS ONE, 2015).
# Out of some 310,000 compounds screened, about 14,000 (4.5%) showed an effect of 50% or more. Effects have a minus sign here. This excerpt belongs to a sample that is enriched for strong results.
# Target: human ether-à-go-go-related gene (hERG) potassium channel (human, UniProt Q12809)
# Assay: primary screen, population patch clamp on CHO cells stably expressing hERG; higher = less effect of the substance
# 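Further: peak tail current of the secondary pulse compared with the same well before compound.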
# Chain of human ether-à-go-go-related gene (hERG) potassium channel (Q12809 whole entry, looked up): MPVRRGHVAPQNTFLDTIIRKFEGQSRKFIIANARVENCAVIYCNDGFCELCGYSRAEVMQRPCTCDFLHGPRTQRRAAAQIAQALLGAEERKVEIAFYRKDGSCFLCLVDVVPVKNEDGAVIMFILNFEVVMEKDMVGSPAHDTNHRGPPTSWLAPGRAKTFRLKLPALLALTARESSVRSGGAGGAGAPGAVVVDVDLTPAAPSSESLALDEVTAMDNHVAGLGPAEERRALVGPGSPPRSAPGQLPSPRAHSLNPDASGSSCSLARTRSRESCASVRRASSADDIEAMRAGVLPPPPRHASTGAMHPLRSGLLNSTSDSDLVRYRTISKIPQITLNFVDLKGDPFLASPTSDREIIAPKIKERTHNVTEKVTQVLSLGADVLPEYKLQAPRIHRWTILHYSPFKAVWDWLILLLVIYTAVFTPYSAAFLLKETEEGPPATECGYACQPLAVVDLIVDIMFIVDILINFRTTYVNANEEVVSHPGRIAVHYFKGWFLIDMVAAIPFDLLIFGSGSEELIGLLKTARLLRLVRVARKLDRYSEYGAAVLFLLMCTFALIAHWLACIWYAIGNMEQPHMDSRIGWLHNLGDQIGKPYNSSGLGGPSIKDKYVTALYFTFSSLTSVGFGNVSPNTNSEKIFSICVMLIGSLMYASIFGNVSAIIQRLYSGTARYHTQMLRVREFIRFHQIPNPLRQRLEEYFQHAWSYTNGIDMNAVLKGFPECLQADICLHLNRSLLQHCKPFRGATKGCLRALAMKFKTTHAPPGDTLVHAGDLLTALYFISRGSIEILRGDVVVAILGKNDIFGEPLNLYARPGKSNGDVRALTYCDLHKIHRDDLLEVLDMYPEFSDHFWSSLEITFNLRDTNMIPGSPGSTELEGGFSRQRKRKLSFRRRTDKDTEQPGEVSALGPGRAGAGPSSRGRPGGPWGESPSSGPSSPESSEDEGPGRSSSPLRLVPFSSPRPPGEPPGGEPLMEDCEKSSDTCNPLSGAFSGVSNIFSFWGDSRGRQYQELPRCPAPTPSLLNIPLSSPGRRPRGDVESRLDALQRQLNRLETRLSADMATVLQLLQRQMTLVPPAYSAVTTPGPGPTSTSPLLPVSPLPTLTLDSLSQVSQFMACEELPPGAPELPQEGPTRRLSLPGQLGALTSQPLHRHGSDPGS
row,Compound,"hERG current change (%, negative = inhibition) at 10uM [%]"
1,O=C(COC(=O)c1cc([N+](=O)[O-])ccc1N1CCOCC1)c1ccccc1Cl,-2.75
2,c1ccc2c(Nc3ccc4c(c3)OCCO4)c3c(nc2c1)CCCC3,-92.4
3,c1ccc(-n2nnnc2NC2CCCCC2)cc1,11
4,Cc1ccc(-c2cc(C(=O)Nc3ccccc3C)c3ccccc3n2)o1,9.38
5,CCOC(=O)N1CC(=O)Nc2ccc(Br)cc2C1c1ccccc1 (stereo not drawn),-24.4
6,O=C(COc1ccc(Cl)cc1)Nc1cccc(S(=O)(=O)NC2=NCCCCC2)c1,-42.1
7,COC(=O)c1c(NC(=O)c2nc3nc(C)cc(C(F)F)n3n2)sc2c1CCC2,5.97
8,N#Cc1nc(COc2ccc(Br)cc2)oc1NCCCn1ccnc1,-63.2
9,CCOc1cc(S(=O)(=O)n2cnc(C)c2)ccc1Cl,-8.24
10,CCOc1ccc(N2CC(C(=O)Nc3ccc(F)cc3F)CC2=O)cc1 (stereo not drawn),-3.45
11,Cc1cc(C)n(-c2nc3c(c(=O)[nH]c(=O)n3C)n2CC(O)COc2ccc(Cl)cc2Cl)n1 (stereo not drawn),-3.56
12,COc1cccc(N2C(=O)[C@H]3C(C(=O)c4cnccn4)=NN[C@H]3C2=O)c1,13.2
13,CCCCOP(=O)(OCCCC)/C(C#N)=C(/C)O,13.1
14,CCCCCC(=O)Nc1ccc(N2CCN(C(=O)c3ccccc3)CC2)cc1,-62.8
15,COC(=O)CP(=O)(c1ccccc1)c1ccccc1,15.2
16,COc1ccc(CNC(=O)NC2CCCCC2)cc1,2.13
17,Clc1cccc(CSc2nnc(-c3ccccn3)n2Cc2ccco2)c1,-35.7
18,CC(C)COc1ccc(/C(=N/O)c2ccccc2)cc1,11
19,O=C(Cn1ccc(NC(=O)OCc2ccccc2)nc1=O)NCCCn1ccnc1,6.72
20,Cc1cc(=O)oc2cc(OCCc3ccccc3)ccc12,-0.326
21,O=C(c1cccc(NS(=O)(=O)c2cccc(F)c2)c1)N1CCN(c2ccccc2)CC1,-8.41
22,O=C(Nc1cccc(-c2cn3ccccc3n2)c1)c1cccc(Cl)c1,4.75
23,Cc1cc(C)n(Cc2ccc(C(=O)O)o2)n1,11.5

row,Compound,"hERG current change (%, negative = inhibition) at 10uM [%]"
1,CCCC1=C(C(=O)OCC)C(c2ccc(F)cc2)n2ncnc2N1 (stereo not drawn),-21.3
2,COc1ccc(CCN(C)C(=O)C2CC(=O)N(Cc3ccc(C)cc3)C2)cc1OC (stereo not drawn),0.405
3,COc1ccc(-n2c(-c3ccc(Cl)cc3)c[n+]3c2CCc2ccccc2-3)cc1.[Br-],-78.4
4,CCC(CO)NS(=O)(=O)c1cc(-c2nn(C)c(=O)c3ccccc23)ccc1C (stereo not drawn),-3.69
5,COc1ccc2c(c1)[nH]c1c(N3CCN(Cc4ccc5c(c4)OCO5)CC3)ncnc12,-74
6,COc1ccc(C(=O)N2CCN(C)C(=O)[C@@H]2C)cc1OC1CCN(C(C)=O)CC1,12.6
7,CCCc1nnc(SCC(=O)Nc2ccc(OC)cc2)o1,28.8
8,CCOC(=O)/C=C/C(=O)OCC(=O)N1CCN(C(=O)c2ccco2)CC1,9.59
9,CC(C)Oc1ccc(CN2CCC(n3nccc3NC(=O)CCc3ccccc3)CC2)cc1,-82.3
10,CCN(C(=O)COC(=O)c1[nH]c(C)c(C(C)=O)c1C)c1c(N)n(Cc2ccccc2)c(=O)[nH]c1=O,0.295
11,COc1ccc(C(CNC(=O)C(C)(C)Oc2ccc(Cl)cc2)N2CCCC2)cc1 (stereo not drawn),-50.1
12,Cl.O=C(CCN1CCCC1)Nc1ccccc1,4.69
13,CCOC(=O)CC(=O)NC1(Cc2ccc(O)cc2)CCCCC1,1.06
14,COC(=O)C1CCN(Cc2nnc(-c3ccccc3)o2)CC1,16.1
15,Cc1noc(/C=C/c2ccco2)c1S(=O)(=O)N1CCC(C(=O)N(C)Cc2ccccc2)CC1,-4.68
16,C/C(CC(=O)Nc1ccccc1[N+](=O)[O-])=N\NC(=O)COc1ccccc1C,-5.65
17,CCOc1ccc(NC(=S)NCCCN2CCOCC2)cc1,10.7
18,Cc1ccc(C(=O)N2CCCC(CCC(=O)N3CCN(c4ccccn4)CC3)C2)cc1C (stereo not drawn),-34.9
19,O=C(Nc1ccc(C(=O)N2CCCCC2)cc1)c1ccc([N+](=O)[O-])cc1,-1.34
20,COc1ccc(CNc2ncc(-c3ccccc3)n2C)cc1,-32.6
21,C/C=C/c1ccc(OCCCNCC(C)O)c(OC)c1 (stereo not drawn),-29.2
22,CC(NC(=O)COC(=O)/C=C/c1cccc(C(F)(F)F)c1)c1ccccc1 (stereo not drawn),15.2
23,CN1C(=O)C2(C(C#N)=C(N)N(c3ccc(Cl)cc3)C3=C2C(=O)CC(C)(C)C3)c2ccccc21 (stereo not drawn),-6.79

row,Compound,"hERG current change (%, negative = inhibition) at 10uM [%]"
1,O=C(CN1CCN(S(=O)(=O)c2ccccc2)CC1)Nc1ccccc1C(=O)NC1CC1,-27.1
2,Cc1sc2nc(C3CC3)nc(N3CCN(C(=O)c4ccc(F)cc4)CC3)c2c1C.Cl,-69.8
3,CCCCOC(=O)C(C#N)c1nc2ccccc2nc1N1CCOCC1 (stereo not drawn),-12.8
4,CCCn1c(C)cc(/C=C(\C#N)C(=O)O)c1C,10.4
5,O=C(CSc1nnc(C2CCCCC2)o1)Nc1ccccc1Cl,-11.5
6,NC(=O)C1(N2CCCCC2)CCN(C2CC(=O)N(Cc3cccs3)C2=O)CC1 (stereo not drawn),6.12
7,COc1ccc(OCc2nc(N)nc(Nc3ccccc3OC)n2)cc1,9.46
8,CCN1CCN(CCCNC(=O)Cn2nc(C)n3nc(-c4ccccc4)cc3c2=O)CC1,-11.1
9,CCCCN(C1CCS(=O)(=O)C1)S(=O)(=O)c1ccc(OC)cc1 (stereo not drawn),-24.5
10,C=CCNc1nc(Nc2ccc([N+](=O)[O-])cc2)nc(N2CCCC2)n1,-23.8
11,Cc1ccc(-c2cc(C(=O)NCc3ccccn3)no2)cc1,0.477
12,COC(=O)c1ccc(NC(=O)C2CCCN2S(=O)(=O)c2ccc(OC)cc2)cc1 (stereo not drawn),-16.8
13,CCc1nnc(NC(=O)C2CCCN2C(=O)Nc2ccc(Cl)cc2)s1 (stereo not drawn),1.86
14,COc1ccc(-c2c[n+]3c4n2CCCCC4=C(c2ccccc2)C3)cc1.[Br-],-75.1
15,Cc1cc(N2CCN(C)CC2)ccc1NC(=O)c1ccc(-c2ccc(Cl)cc2)o1,-80
16,O=C(Cn1nnc(-c2ccccc2)n1)Nc1cccc(S(=O)(=O)N2CCCC2)c1,-2.26
17,CCC(C(=O)NCc1ccc(C)cc1)c1ccccc1 (stereo not drawn),-1.35
18,Cc1cccc(NC(=S)N2CCC(N(C)CC3CCCO3)CC2)c1 (stereo not drawn),-32.3
19,CCN(CC)CCn1c(SCC(=O)Nc2ccc(F)cc2)nc2c(sc3ccccc32)c1=O.Cl,-14.9
20,Cc1ccc(C(=O)NCCCNC(=O)c2ccco2)cc1C,14.7
21,CC(=O)c1c(C)[nH]c(C(=O)Nc2cc(S(=O)(=O)N3CCCCC3)ccc2C)c1C,2.24
22,COc1ccccc1S(=O)(=O)Cc1ccc(C(=O)NCCCN2CCN(c3ccc(F)cc3)CC2)o1,-79.2
23,COc1ccccc1C(=O)NC(C)c1ccccc1 (stereo not drawn),18.6

row,Compound,"hERG current change (%, negative = inhibition) at 10uM [%]"
1,S=C(NCc1cccnc1)Nc1ccc(Oc2ccc(Cl)cc2)cc1,-0.652
2,COCCCNC(=O)c1cc(Sc2nnc(C)s2)nc2ccccc12,2.3
3,O=C(COC(=O)c1ccccc1F)Nc1cc(S(=O)(=O)N2CCOCC2)ccc1N1CCCC1,-13.5
4,O=C(Nc1ccc(Br)c(C(F)(F)F)c1)c1ccc(C(F)(F)F)cc1,11.8
5,O=C(NCc1ccc(OC(F)(F)F)cc1)C1CC2Cn3c(nc4ccccc43)C2N1Cc1ccccc1 (stereo not drawn),-62.1
6,CCN(CC)CCNC(=S)Nc1ccc2nc(N3CCN(CC)CC3)cc(C)c2c1,11.2
7,CCOc1ccc(C(C(=O)NC(C)(C)C)N(CCOC)C(=O)CCC(=O)Nc2ccccn2)cc1 (stereo not drawn),-5.95
8,CCc1ccc2c(CSc3nnnn3C)cc(=O)oc2c1,-68.1
9,COc1ccc2c(C)nc(Nc3nc(-c4ccccc4)cc(=O)[nH]3)nc2c1,2.47
10,Cc1cccc(Nc2nnc(SCC(=O)Nc3cccc(S(=O)(=O)N4CCCCC4)c3)s2)c1,3.37
11,COc1ccc(C(O)P(=O)(OCc2ccccc2)c2ccc(N(C)C)cc2)cc1 (stereo not drawn),15.4
12,CCN(CC)c1ccc(N=Cc2ccc(N(CC)CC)cc2O)cc1,0.156
13,COc1ccc(C2SCC(=O)N2CCc2ccc(OC)c(OC)c2)cc1 (stereo not drawn),-31.3
14,COC(=O)c1c(NC(=O)c2ccco2)sc2c1CC(C)(C)NC2(C)C,-21.2
15,CC1CCCC(C)N1c1ccc(S(=O)(=O)N2CCOCC2)cc1Cl (stereo not drawn),11.5
16,CCN(CC)S(=O)(=O)c1cc(NC(=O)COc2ccc(C#N)cc2OC)ccc1C,-38.1
17,CCN1CCN(CCNC(=O)c2ccc3nc(-c4cccc(C)c4)c(-c4cccc(C)c4)nc3c2)CC1,-73.9
18,CCOc1ccc(OCCNC(=O)c2oc3ccccc3c2COC)cc1,-32.5
19,CSc1nc(=S)n(-c2ccccc2)c(C)c1C(C)=O,11.9
20,COCCCNCCCOc1ccc(Cl)cc1C(C)(C)C,-57.5
21,CN(CC(=O)NC1CCN(Cc2ccccc2)CC1)S(=O)(=O)c1ccc(Cl)s1,-67.9
